61 compounds from PubChem BioAssay AID1700 (The Scripps Research Institute Molecular Screening Center, 2009) can be followed below.

The whole screen tested about 290,000 compounds, of which about 670 (0.23%) were called active. The sample as a whole holds a higher share of actives than the screen did. Unmarked numbers belong to inactive results.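 Rule for the calls: active = inhibition above a per-plate limit of that plate's mean compound inhibition plus 3 SD (cut at about 60% in these data); inactive = the rest.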

The assay is described as follows: suppression of KLF5 promoter-driven luciferase – DLD-1 cells, luminescence, primary screen (AID 1700).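 Note: 0% = DMSO wells and 100% = LY294002 at 200 µM; higher means less KLF5 promoter-driven luciferase light.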 The settings on record: DLD-1 KLF5 promoter-luciferase reporter, at 5 µM, stronger effect = higher value. A general note: Reporter assays use an easily measured gene product as a stand-in for the process of interest.
As to `COc1cc2c(cc1OC)CN(C(=O)c1ccc(S(=O)(=O)N3CCCCCC3)cc1)CC2`, the inhibition was -28.3%.

On to `Cc1cc(Oc2ccc(Cl)cc2)nc(SCC(=O)c2ccccc2)n1`, for which the inhibition is -18.8%.

`CN1CCN(C(=O)CCc2nc(-c3ccc(Cl)cc3)no2)CC1`: the inhibition was -29.1%.

For `CCn1c(SCC(=O)NC2CC2)nnc1-c1ccncc1`, the inhibition was -7.99%.

With `Nc1ccc(-c2nnc(-c3ccccc3)o2)cc1`, the inhibition was -131%.

For `O=c1c2ccccc2nc2n1C1(CCCCC1)Cc1ccccc1-2`, the inhibition was -22.6%.

On to `COC(=O)CNC(=O)c1ccccc1F`, for which the inhibition is -16.9%.

Turning to `COc1ccc(Nc2cc(C)nc(-n3nc(C)cc3C)n2)cc1`, the inhibition is 75.5% (active).

On to `Nc1ccc2nn(-c3ccc(Cl)cc3)nc2c1`, for which the inhibition was 97.7% (active).

For the compound `Cc1ccc(O)c(NC(=O)c2cc(-c3ccco3)on2)c1`, the inhibition is -124%.

`CC[C@]1(c2ccccc2OC)C(=O)N(C(=O)OC)N1C(=O)OC`: the inhibition was -7.14%.

On to `CCCCCNC(=O)C1c2ccccc2Oc2ccccc21`, for which the inhibition was -20.8%.

On to `CCOC(=O)c1sc(NC(=O)c2ccncc2)nc1C`, for which the inhibition was -25.1%.

Consider `Cc1ccc(CN(CC(=O)NCC2CCCO2)S(=O)(=O)c2ccc(C)cc2)cc1` (stereo unspecified), for which the inhibition is -11%.

As for `O=C(N/C(=C\c1ccc(O)cc1)C(=O)N1CCCCC1)c1ccccc1`, the inhibition was -7.29%.

Consider `CCOC(=O)N1CCN(S(=O)(=O)c2ccc(-n3cnnn3)cc2)CC1`, for which the inhibition was -18.3%.

In the case of `Cc1ccc(CNC(=O)CCNS(=O)(=O)c2ccc(Br)s2)cc1`, the inhibition was -6.34%.

`CCOc1ccccc1NC(=O)Cc1cccs1`: the inhibition is 4.44%.

In the case of `COc1cc(C(=O)NC2CCN(Cc3ccccc3)CC2)cc(Cl)c1OC(C)C`, the inhibition was 0.72%.

On to `CN(NC(=O)c1ccccc1F)c1nc(C(F)(F)F)nc2ccccc12`, for which the inhibition is 68.7% (active).

On to `O=C(Nc1cccc(Cl)c1)c1cc(S(=O)(=O)N2CCCCC2)c[nH]1`, for which the inhibition is -39.1%.

As for `Cc1ccc(O)c(CNc2nc3ccccc3[nH]2)c1`, the inhibition was -87.9%.

Turning to `O=C(COc1ccc(Cl)cc1)NCCS(=O)(=O)N1CCN(c2ccc(F)cc2)CC1`, the inhibition is -3.45%.

`COc1ccc(CNc2nccs2)cc1`: the inhibition is -8.32%.

As for `N#CCC(=O)NC1CCC(CC2CCC(NC(=O)CC#N)CC2)CC1` (stereo unspecified), the inhibition is -13.8%.

Turning to `CCN(CC)S(=O)(=O)c1ccc(N2CC(C(=O)NCc3cccnc3)CC2=O)cc1` (stereo unspecified), the inhibition was -14.9%.

Take `O=C(N/N=C/c1sc(N2CCCCC2)nc1-c1cccs1)c1cccnc1`: the inhibition was -30.2%.

Consider `COc1ccc(N2CCN(S(=O)(=O)CCNC(=O)C34CC5CC(CC(C5)C3)C4)CC2)cc1`, for which the inhibition is -7.42%.

Regarding `COc1ccc(C(=O)Nc2ccccc2C(=O)N/N=C/c2ccc(O)c(OC)c2)cc1`, the inhibition is 99.4% (active).

On to `Cc1cc(N)n2nc(-c3ccc(C(C)(C)C)cc3)cc2n1`, for which the inhibition is -77.7%.

For the compound `Cc1ccc2nc(-c3ccc(Br)cc3)cn2c1`, the inhibition was 48.8%.

Turning to `C[C@@H]1C[C@@H]2O[C@H]2/C=C\C=C\C(=O)Cc2c(Cl)c(O)cc(O)c2C(=O)O1`, the inhibition is 64.1% (active).

As for `Cc1ccc(/C=N/NC(=O)COc2ccccc2-c2ccccc2)cc1`, the inhibition was 77.9% (active).

Take `Cn1nccc1C(=O)NC1CCCc2c1cnn2-c1ccccc1F` (stereo unspecified): the inhibition is -17%.

Consider `COc1cc(/C=N/NC(=O)c2ccc(N3CCCC3=O)cc2)ccc1O`, for which the inhibition is -6.57%.

Turning to `Cc1cccc(CN2CCC(n3nccc3NC(=O)c3ccccc3C)CC2)n1`, the inhibition is -34.2%.

Regarding `CCn1c(SCC(=O)Nc2nccs2)nnc1-c1ccncc1`, the inhibition is 102% (active).

As to `NC(=O)CN1CCCC1c1ccc2c(c1)OCCO2` (stereo unspecified), the inhibition is -21.8%.

On to `COc1ccc(C(=O)Nc2ccc(NC(=O)C(C)C)nc2)cc1`, for which the inhibition is -35%.

Regarding `CC(=O)NCC(=O)NC1CCCc2c1cnn2-c1ccccc1F` (stereo unspecified), the inhibition was -24.6%.

Regarding `COc1ccccc1N1CCN(C(=O)c2cc(=O)c3cc(C)ccc3o2)CC1`, the inhibition is 15.1%.

For the compound `O=C(Nc1nc2ccc([N+](=O)[O-])cc2s1)c1ccc(S(=O)(=O)N2CCCc3ccccc32)cc1`, the inhibition was -18.3%.

Turning to `COc1cccc(N(CC(=O)NC2CCCCCC2)S(=O)(=O)c2ccccc2)c1`, the inhibition is -3.24%.

With `CCCc1ccc(OCC(O)CN2CCN(CCO)CC2)cc1` (stereo unspecified), the inhibition is 7.32%.

With `CC(=O)N1CC(=O)N(CC(=O)Nc2ccc(Br)cc2)C1=S`, the inhibition is -0.85%.

Take `O=C(Nc1nonc1-c1ccc(Cl)cc1)c1ccco1`: the inhibition was -1.44%.

As for `CCC(=O)Nc1ccc2nn(-c3ccc(F)cc3)nc2c1`, the inhibition was -97%.

As for `Cc1cccc(NC(=O)CSCC(=O)Nc2nnc(C3CC3)s2)c1`, the inhibition was -22.8%.

For `Cc1ccc(S(=O)(=O)N(C)CC(=O)NCCc2c[nH]c3ccccc23)cc1`, the inhibition was -25.4%.

`Cc1ccc(OCCCC(=O)Nc2ccc(S(=O)(=O)Nc3cc(C)nc(C)n3)cc2)cc1`: the inhibition was 0.85%.

For the compound `O=c1cc(-c2ccccc2)[nH]c2cc(F)ccc12`, the inhibition is 73.5% (active).

As for `Clc1ccc(N/N=C/c2cccs2)nn1`, the inhibition is -13.3%.

As for `COc1ccc(CS(=O)/C(Cl)=C(/Cl)C(=O)Nc2ccc(OC)nc2)cc1` (stereo unspecified), the inhibition is 100% (active).

With `O=C(N/N=C1\CCSC1)c1cc(Cl)ccc1O`, the inhibition is -24.9%.

Consider `O=C(Nc1ccccc1C(=O)NCC1CCCO1)c1ccccc1F` (stereo unspecified), for which the inhibition was -10.3%.

As to `CCOc1cc(-c2conc2N)cc(OCC)c1OCC`, the inhibition was 5.84%.

For `Cc1ccc2[nH]c(=O)c(CN(CCCN(C)C)C(=O)Nc3cccc(Cl)c3)cc2c1`, the inhibition was 109% (active).

Take `CCC(C(=O)NCc1cccnc1)n1nc(C)c2sc3ccccc3c2c1=O` (stereo unspecified): the inhibition was -24.5%.

Consider `O=c1[nH]c(NCCO)nnc1Cc1ccc(Cl)cc1`, for which the inhibition is -8.33%.

Consider `CC(NC(=O)c1cc2cc(Cl)ccc2oc1=N)c1ccccc1` (stereo unspecified), for which the inhibition is -15.5%.

Consider `CC/C(=N\NC(=O)c1c(C)nc2ccccn12)c1ccc(Cl)cc1`, for which the inhibition is -19.6%.

Usually inhibition stands for the relative decrease from the control value, in per cent.
